Take `Cc1c(Cn2c(C)c(C)n3c(=O)cc(N4CCOCC4)nc23)cccc1C(F)(F)F` [GSK2328680]: the Kinases covered entry with PIK3CB was “PIK3CB”.
As for `CNc1nc(-c2ccc3c(N)n[nH]c3c2)cc(N2C[C@@H](C(=O)Nc3ccccc3)CC[C@H]2C)n1` [GSK2298859], the Kinases covered result in the assay on PDPK1 was “PDPK1”.
For `Cc1nnc(-c2ccc3occ(-c4ccc(S(C)=O)cc4)c3c2)[nH]1` (centres unmarked) [TPKI-85], the Kinases covered result in the assay on PIK3C3 was “PIK3C3”.
Regarding `COc1ccc(-c2cc3c(C)nc(N)nc3n([C@H]3CC[C@H](O)CC3)c2=O)cn1` [PFE-PKIS 40], the Kinases covered entry is on record as “PI4KB” in the assay with PI4KB; “PIK3C2B” in the assay on PIK3C2B; “PIK3C2G” in the assay with PIK3C2G; “PIK3CB” in the assay with PIK3CB; “PIK3CD” in the assay on PIK3CD; “PIK3CG” in the assay on PIK3CG.
As to `Cc1c(Cn2c(C)nn3c(=O)cc(N4CCO[C@H](C)C4)nc23)cccc1C(F)(F)F` [GSK2373690], the Kinases covered result with PIK3CB is given as “PIK3CB”; in the assay with PIK3CG it was “PIK3CG”.
Take `O=c1cc(N2CCOCC2)nc2n(Cc3ccccc3F)ccn12` [GSK2297428]: in the assay with PIK3C3, the Kinases covered entry is on record as “PIK3C3”.
For `O=C(Nc1ccccc1)Nc1cccc(Oc2ccc3nccn3n2)c1` [TPKI-39], the Kinases covered result in the assay on PDGFRB is “PDGFRB”.
Consider `CC(C)N1CC(=O)N(C)c2cnc(Nc3cccc(S(=O)(=O)CCN4CCOCC4)c3)nc21` [BI00009348], for which, in the assay on PIK3CG, the Kinases covered entry was “PIK3CG”.
On to `COc1cc2c(cc1OC)C(=C(Nc1ccccc1)c1cccc(CN)c1)C(=O)N2` [BIBF0846CL], for which the Kinases covered result in the assay on PDGFRB is reported as “PDGFRB”.
For the compound `COc1ccc(-c2cc3c(C)nc(N)nc3n([C@H]3CC[C@H](OCCO)CC3)c2=O)cn1` [PFE-PKIS 29], the Kinases covered result in the assay with PI4KB is “PI4KB”; with PIK3C2B, “PIK3C2B”; with PIK3C2G it was “PIK3C2G”; in the assay with PIK3CB it was “PIK3CB”; in the assay with PIK3CD, “PIK3CD”.
For `Cc1ccc(NC(=O)Nc2ccccc2F)cc1-c1ccc(C(=O)Nc2ccncc2)cc1` [GSK1398477], in the assay on PDGFRB, the Kinases covered entry was “PDGFRB”.
For `NS(=O)(=O)c1cccc(-c2ccc3nccc(-c4cccc(S(N)(=O)=O)c4)c3c2)c1` [GW867253], the Kinases covered entry is on record as “PI4KB” with PI4KB and “PIK3CG” in the assay on PIK3CG.

The values are drawn from paper PMC7826789 (International Journal of Molecular Sciences, 2021).
